The nature of experiment [1]: optical density shifts of acrAB sulA E. coli – strain DRC41, OD650, 48 h, E. coli filamentation inducer project, primary screen (AID 1152).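 Further: E. coli MC1000 strain DRC41 lacking acrAB efflux pump and sulA.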 Particulars: higher = more signal, called active from +8 up or from −8 down.
Experiment [2] in a line: probe aLefty1 binding on compound microarray – biochemical, small-molecule microarray, 635/667 nm fluorescence, primary screen (AID 1153).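 Further: score merges spot fluorescence with signal-to-noise ratio from the scanned slide images.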 Particulars: higher = more signal.
Experiment [3] is described as follows: plasmodial surface anion channel blockers, osmotic lysis – cell-based, P. falciparum Indochina, OD700, 1 h, primary screen (AID 1154). As to conditions: P. falciparum Indochina infected RBC osmotic lysis, higher = more signal, called active from +8 up or from −8 down.
Experiment [4] in a line: plasmodial surface anion channel blockers, osmotic lysis – cell-based, P. falciparum Indochina, OD700, 2 h, primary screen (AID 1155).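 Further: lysis reports solute entry through the parasite surface anion channel PSAC.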 Particulars: P. falciparum Indochina infected erythrocytes, higher = more signal, called active from +8 up or from −8 down.
A short description of experiment [5]: changes in parasitized red cell lysis, either direction – P. falciparum Indochina, OD700, 3 h, PSAC antagonist project, primary screen (AID 1156). As to conditions: P. falciparum-infected erythrocytes, osmotic lysis, higher = more signal, called active from +8 up or from −8 down.
Experiment [6] in a line: plasmodial surface anion channel blockers, osmotic lysis – cell-based, P. falciparum Indochina, OD700, 18 h, primary screen (AID 1157). As to conditions: P. falciparum Indochina infected erythrocytes, osmotic lysis OD700, 18 h; higher = more signal, called active from +8 up or from −8 down.
Experiment [7] in a line: S6 kinase pathway phospho-S6 level changes – cell-based, A549, cytoblot, luminescence, serum-stimulated, primary screen (AID 1158).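 Further: serum-stimulated A549 lung adenocarcinoma cells; signal is phosphorylated S6 detected by cytoblot immunostaining with HRP secondary.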 As to conditions: 5 h, higher = more signal.
In experiment [8] the target is NADPH oxidase 2 (Homo sapiens) (UniProt P04839). Kind of experiment: compounds shifting NOX2 Amplex Red fluorescence – cell-based, HEK293-NOX2, PMA-stimulated, NOX inhibitor project, primary screen (AID 1159). Further: test concentration not given here. Particulars: 45 min, higher = more signal, called active from +8 up or from −8 down.
Experiment [9] addresses NADPH oxidase 4 (Homo sapiens) (UniProt Q9NPH5). Kind of experiment: compounds shifting NOX4 Amplex Red fluorescence – cell-based, HEK293-NOX4, tetracycline-induced, NOX inhibitor project, primary screen (AID 1160). Particulars: HEK293-NOX4, Amplex Red H2O2 fluorescence, 45 min; higher = more signal, called active from +8 up or from −8 down.
The target in experiment [10] is NADPH oxidase 5 (Homo sapiens) (UniProt Q96PH1). Kind of experiment: compounds shifting NOX5 Amplex Red fluorescence – cell-based, HEK293-NOX5, NOX inhibitor project, primary screen (AID 1161). Particulars: HEK293-NOX5, ionomycin, 45 min, higher = more signal.
Experiment [11] in a line: compound effects on lung adenocarcinoma cell viability – A549, calcein-AM fluorescence, 48 h, basal, profiling panel (AID 1162). Further: test concentration not given here. Particulars: higher = more signal.
Experiment [12] is described as follows: compound effects on differentiated 3T3-L1 adipocyte viability – cell-based, 3T3-L1 adipocytes, calcein-AM fluorescence, 48 h, basal, profiling panel (AID 1163). Further: test concentration not given here. As to conditions: 3T3-L1 adipocytes viability, higher = more signal.
Experiment [13] in a line: compound effects on hepatocellular carcinoma cell viability – HepG2, calcein-AM fluorescence, 48 h, basal, profiling panel (AID 1164). Further: test concentration not given here. As to conditions: higher = more signal.
A short description of experiment [14]: compound effects on multiple myeloma cell viability – MM1S, calcein-AM fluorescence, 48 h, basal, profiling panel (AID 1165).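 Further: viability of MM1S multiple myeloma cells under basal unstimulated conditions; test concentration not given here.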 Particulars: higher = more signal.
Experiment [15] is described as follows: calcein-AM signal in unstimulated myeloma cells – cell-based, calcein-AM fluorescence, 48 h, PK04 Diversity Set, profiling panel (AID 1166).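 Further: cells grown under basal conditions without added stimulus; test concentration not given here.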 As to conditions: RPMI8226 myeloma viability, higher = more signal.
Experiment [16] in a line: JC-1 mitochondrial signal, unstimulated HepG2 cells – cell-based, JC-1 fluorescence, 24 h, 100 nL compound, profiling panel (AID 1167). Further: test concentration not given here. As to conditions: HepG2 mitochondrial potential, higher = more signal.
Experiment [17] is described as follows: JC-1 mitochondrial signal, unstimulated adipocytes – cell-based, JC-1 fluorescence, 3T3-L1 adipocytes, 24 h, 100 nL compound, profiling panel (AID 1168). Further: test concentration not given here. Particulars: JC-1 mitochondrial fluorescence, higher = more signal, called active from +8 up or from −8 down.
The nature of experiment [18]: JC-1 mitochondrial signal, unstimulated myeloma cells – cell-based, JC-1 fluorescence, RPMI8226, 24 h, 100 nL compound, profiling panel (AID 1169). Further: test concentration not given here. Particulars: JC-1 mitochondrial potential fluorescence, higher = more signal.
Experiment [19] is described as follows: JC-1 mitochondrial signal, unstimulated MM1S myeloma – cell-based, JC-1 fluorescence, 24 h, 100 nL compound, profiling panel (AID 1170). Further: test concentration not given here. Particulars: MM1S mitochondrial potential, higher = more signal.
A short description of experiment [20]: resazurin metabolic signal in A549 cells – cell-based, resazurin fluorescence, 24 h, PK04 Diversity Set, profiling panel (AID 1171). Further: test concentration not given here. Particulars: A549 viability, higher = more signal, called active from +8 up or from −8 down. A general note: The colour change of resazurin is a common sign of viable cells or microbes.

Activity calls are given as the source filed them.

Sequence of NADPH oxidase 5 (Homo sapiens) (Q96PH1 whole entry, looked up): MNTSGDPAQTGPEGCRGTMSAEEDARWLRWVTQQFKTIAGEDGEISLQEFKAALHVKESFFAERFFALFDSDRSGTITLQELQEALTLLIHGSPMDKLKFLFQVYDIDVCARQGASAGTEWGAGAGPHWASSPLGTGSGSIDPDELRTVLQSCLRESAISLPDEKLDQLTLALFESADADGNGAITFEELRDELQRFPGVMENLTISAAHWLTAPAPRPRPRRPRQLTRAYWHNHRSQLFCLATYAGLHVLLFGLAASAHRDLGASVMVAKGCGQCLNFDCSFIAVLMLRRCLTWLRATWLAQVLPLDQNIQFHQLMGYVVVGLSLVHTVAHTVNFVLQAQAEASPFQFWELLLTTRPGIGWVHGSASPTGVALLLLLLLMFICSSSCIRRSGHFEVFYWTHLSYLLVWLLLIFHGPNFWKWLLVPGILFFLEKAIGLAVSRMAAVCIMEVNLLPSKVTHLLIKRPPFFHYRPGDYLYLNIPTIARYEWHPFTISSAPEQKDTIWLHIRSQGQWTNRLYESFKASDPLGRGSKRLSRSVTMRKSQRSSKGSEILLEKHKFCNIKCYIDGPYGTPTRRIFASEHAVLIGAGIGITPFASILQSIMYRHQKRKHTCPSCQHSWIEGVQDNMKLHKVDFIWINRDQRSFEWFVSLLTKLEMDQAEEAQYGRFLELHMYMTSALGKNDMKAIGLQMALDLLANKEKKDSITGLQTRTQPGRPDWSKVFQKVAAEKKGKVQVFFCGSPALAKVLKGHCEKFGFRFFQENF
Sequence of NADPH oxidase 4 (Homo sapiens) (Q9NPH5 whole entry, looked up): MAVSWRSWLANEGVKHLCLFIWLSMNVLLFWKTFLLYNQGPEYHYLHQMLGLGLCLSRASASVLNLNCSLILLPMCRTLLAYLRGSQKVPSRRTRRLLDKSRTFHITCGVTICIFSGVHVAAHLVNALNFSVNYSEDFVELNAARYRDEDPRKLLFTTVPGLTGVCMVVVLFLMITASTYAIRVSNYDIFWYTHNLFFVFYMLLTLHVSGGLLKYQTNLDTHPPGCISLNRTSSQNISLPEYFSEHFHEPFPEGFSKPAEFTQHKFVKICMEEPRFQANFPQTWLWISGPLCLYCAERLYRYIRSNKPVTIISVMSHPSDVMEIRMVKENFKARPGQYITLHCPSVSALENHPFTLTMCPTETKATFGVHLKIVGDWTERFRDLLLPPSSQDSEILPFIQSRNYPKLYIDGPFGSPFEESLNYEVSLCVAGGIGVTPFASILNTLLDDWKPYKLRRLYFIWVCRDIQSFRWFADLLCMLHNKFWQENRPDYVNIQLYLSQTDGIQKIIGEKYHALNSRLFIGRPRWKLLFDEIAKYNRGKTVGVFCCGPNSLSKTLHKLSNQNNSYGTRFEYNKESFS
Sequence of NADPH oxidase 2 (Homo sapiens) (P04839 whole entry, looked up): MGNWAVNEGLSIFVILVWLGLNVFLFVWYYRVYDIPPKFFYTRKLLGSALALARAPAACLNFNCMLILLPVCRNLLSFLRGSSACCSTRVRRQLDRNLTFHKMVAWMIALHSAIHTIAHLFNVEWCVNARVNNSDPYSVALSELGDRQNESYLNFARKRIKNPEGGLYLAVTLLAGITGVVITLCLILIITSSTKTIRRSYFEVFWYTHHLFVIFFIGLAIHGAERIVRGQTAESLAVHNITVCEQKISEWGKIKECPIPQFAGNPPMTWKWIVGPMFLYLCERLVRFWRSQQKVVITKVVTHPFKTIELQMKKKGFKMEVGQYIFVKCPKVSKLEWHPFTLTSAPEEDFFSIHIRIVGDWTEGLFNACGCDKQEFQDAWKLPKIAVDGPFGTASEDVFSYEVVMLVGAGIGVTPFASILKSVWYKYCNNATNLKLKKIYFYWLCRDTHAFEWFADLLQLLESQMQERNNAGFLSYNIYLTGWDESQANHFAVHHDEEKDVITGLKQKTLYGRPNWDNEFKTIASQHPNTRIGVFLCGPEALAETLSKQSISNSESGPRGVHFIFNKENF

In the case of `O=C1C[C@@](C(=O)NCCN2CCOCC2)(c2ccc([N+](=O)[O-])cc2)[C@@H](c2ccc(CO)cc2)N1CC12CC3CC(CC(C3)C1)C2`, the z-score in [1] was -3.18 (inactive); in experiment [3], 4.51 (inactive); in experiment [4], 1.23 (inactive); in experiment [5], 1.24 (inactive); in experiment [6], 0.548 (inactive); in experiment [7] it was 0.101. The z-score was -4.27 (inactive) in experiment [8]; -2.56 (inactive) in experiment [9]; -1.06 in experiment [10]; -2.97 in experiment [11]; 0.0433 in [12]; -3 in experiment [13]. The z-score in experiment [14] was -3.83; in [15], -4.23; in experiment [16], -2.04; in [17], -0.907 (inactive); in experiment [18] it was -0.893; in [19], -0.615. Also, in [20], the z-score is -2.06 (inactive). Besides, in experiment [2], the composite z-score came out at 0.394.
With `CC(C)c1ccc(NN2C(C(O)c3ccc(B(O)O)cc3)C=CC3C(=O)N(c4ccccc4)C(=O)C32)cc1` (stereo not given), the z-score in experiment [1] is -1.04 (inactive); in experiment [3], 1.93 (inactive); in experiment [4], 0.698 (inactive); in experiment [5], 0.421 (inactive); in experiment [6], 1.27 (inactive); in [7], -0.999. Further, the z-score in experiment [8] was -1.02 (inactive); in experiment [9], -2.31 (inactive); in experiment [10] it was -4.18; in experiment [11], -1.34; in [12], -0.386; in experiment [13] it was -1.28. Also, the z-score in experiment [14] was -0.571; in experiment [15], -0.587; in experiment [16], -1.75; in [17], -1.56 (inactive); in [18], -0.894; in experiment [19], 0.00559. Moreover, the z-score in experiment [20] was -0.212 (inactive). This molecule registered a composite z-score in experiment [2] of 0.0595.
Turning to `CC[C@@H]1C=C(C(=O)O)[C@H](c2ccc(Br)cc2)N1S(=O)(=O)c1ccc(C)cc1`, the z-score in [1] was -0.467 (inactive); in experiment [3], 0.471 (inactive); in experiment [4], 1.06 (inactive); in experiment [5], -0.187 (inactive); in experiment [6], 0.658 (inactive); in experiment [7], -0.283. Moreover, the z-score in experiment [8] is 0.451 (inactive); in experiment [9] it was -0.117 (inactive); in experiment [10] it was 0.379; in experiment [11], -0.646; in [12], -0.506; in [13], -0.586. The z-score is -0.314 in experiment [14]; -1.13 in experiment [15]; -0.131 in [16]; -0.258 (inactive) in [17]; -0.0108 in experiment [18]; -0.82 in [19]. Also, the z-score in experiment [20] was -0.472 (inactive). This molecule showed a composite z-score in experiment [2] of -0.0989.
With `O=C1C[C@@](C(=O)NC2CC2)(c2ccc([N+](=O)[O-])cc2)[C@@H](c2ccc(CO)cc2I)N1C1CCCCC1`, the z-score is -0.178 (inactive) in [1]; 16.5 (active) in [3]; 2.28 (inactive) in experiment [4]; 3.03 (inactive) in experiment [5]; 0.797 (inactive) in experiment [6]; -0.552 in [7]. For the same molecule, the z-score in [8] was 1.37 (inactive); in experiment [9] it was 0.666 (inactive); in experiment [10] it was 2.04; in experiment [11] it was 0.147; in experiment [12] it was -0.536; in [13] it was 0.522. In addition, the z-score in experiment [14] was -1.77; in experiment [15], -1.17; in [16], 0.575; in experiment [17] it was -0.604 (inactive); in experiment [18], -0.36; in experiment [19], -0.993. Besides, the z-score in experiment [20] was 0.0067 (inactive). Besides, the composite z-score in experiment [2] was -0.034.

The values are drawn from PubChem BioAssay.
